The supplement of paper PMC6897291

Test system: RIVA
Test: growth inhibition by drug alone (1 - RLU/untreated control) (fraction); higher = stronger inhibition
Details: 177Lu-lilotomab satetraxetan 0 ug/ml
Experimental: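 RIVA (RI-1) ABC-DLBCL cells were pretreated or not for 18 h with 0.5 ug/ml 177Lu-lilotomab satetraxetan (600 MBq/mg), washed and seeded (3000 cells/well) on 384-well plates pre-printed with the Selleck Cambridge Cancer Compound library. Viability was read by RealTime-Glo luminescence on days 3-6 after seeding. Effect = 1 - RLU/mean RLU of the 48 untreated no-drug control wells per plate; Bliss score = (M-E)/(1-Fa).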

How did the “growth inhibition by drug alone” value (10 nM, time (day): 3) turn out when `CC(=O)Nc1ccc(OC[C@](C)(O)C(=O)Nc2ccc([N+](=O)[O-])c(C(F)(F)F)c2)cc1` [Andarine (GTX-007)] was run?
Its value is 0.017.

What about the “growth inhibition by drug alone” value (10 nM, time (day): 4) of the same compound?
Its value is -0.0064.

And the “growth inhibition by drug alone” value (10 nM, time (day): 5)?
Its value is -0.271.

What about the “growth inhibition by drug alone” value (10 nM, time (day): 6) of the same compound?
The value was -0.322.

What about the “growth inhibition by drug alone” value (100 nM, time (day): 3) of the same compound?
Its value is -0.229.

And the “growth inhibition by drug alone” value (100 nM, time (day): 4)?
Its value is -0.219.

What about the “growth inhibition by drug alone” value (100 nM, time (day): 5) of the same compound?
Its value is -0.21.

And the “growth inhibition by drug alone” value (100 nM, time (day): 6)?
Its value is -0.215.

What does the source list for `CC[C@@H](C(=O)[C@@H](C)[C@@H](O)[C@H](C)[C@@H]1O[C@@H]([C@@H](CC)C(=O)O)CC[C@@H]1C)[C@H]1O[C@]2(C=C[C@@H](O)[C@]3(CC[C@@](C)([C@H]4CC[C@](O)(CC)[C@H](C)O4)O3)O2)[C@H](C)C[C@@H]1C` [Salinomycin (Procoxacin)]?
growth inhibition by drug alone (10 nM, time (day): 3): 0.136; growth inhibition by drug alone (10 nM, time (day): 4): 0.0825; growth inhibition by drug alone (10 nM, time (day): 5): -0.0184; growth inhibition by drug alone (10 nM, time (day): 6): -0.226; growth inhibition by drug alone (100 nM, time (day): 3): 0.144; growth inhibition by drug alone (100 nM, time (day): 4): 0.126; growth inhibition by drug alone (100 nM, time (day): 5): 0.0706; growth inhibition by drug alone (100 nM, time (day): 6): -0.0392

Which results are given for `Cc1ccccc1-n1c(Cn2cnc3c(N)ncnc32)nc2cccc(C)c2c1=O`?
growth inhibition by drug alone (10 nM, time (day): 3): -0.0276; growth inhibition by drug alone (10 nM, time (day): 4): -0.0854; growth inhibition by drug alone (10 nM, time (day): 5): -0.0849; growth inhibition by drug alone (10 nM, time (day): 6): -0.118; growth inhibition by drug alone (100 nM, time (day): 3): 0.0893; growth inhibition by drug alone (100 nM, time (day): 4): -0.00364; growth inhibition by drug alone (100 nM, time (day): 5): -0.0617; growth inhibition by drug alone (100 nM, time (day): 6): -0.104

`O=C(Oc1ccc([N+](=O)[O-])cc1)N1CCC(C(O)(c2ccc3c(c2)OCO3)c2ccc3c(c2)OCO3)CC1` was tested. Which “growth inhibition by drug alone” value (10 nM, time (day): 3) did it give?
Its value is 0.0104.

And the “growth inhibition by drug alone” value (10 nM, time (day): 4)?
Its value is -0.0507.

And the “growth inhibition by drug alone” value (10 nM, time (day): 5)?
Its value is -0.0874.

What about the “growth inhibition by drug alone” value (10 nM, time (day): 6) of the same compound?
The value was -0.233.

And the “growth inhibition by drug alone” value (100 nM, time (day): 3)?
Its value is -0.163.

And the “growth inhibition by drug alone” value (100 nM, time (day): 4)?
The value was -0.136.

What about the “growth inhibition by drug alone” value (100 nM, time (day): 5) of the same compound?
Its value is -0.159.

And the “growth inhibition by drug alone” value (100 nM, time (day): 6)?
The value was -0.226.

`Cc1cc2c(C(C)C)c(O)c(O)c(C=O)c2c(O)c1-c1c(C)cc2c(C(C)C)c(O)c(O)c(C=O)c2c1O` [Gossypol] was tested. Which “growth inhibition by drug alone” value (10 nM, time (day): 3) did it give?
The value was -0.235.

And the “growth inhibition by drug alone” value (10 nM, time (day): 4)?
The value was -0.278.

What about the “growth inhibition by drug alone” value (10 nM, time (day): 5) of the same compound?
Its value is -0.288.

What about the “growth inhibition by drug alone” value (10 nM, time (day): 6) of the same compound?
The value was -0.349.

And the “growth inhibition by drug alone” value (100 nM, time (day): 3)?
The value was -0.0878.

What about the “growth inhibition by drug alone” value (100 nM, time (day): 4) of the same compound?
Its value is -0.143.

What about the “growth inhibition by drug alone” value (100 nM, time (day): 5) of the same compound?
Its value is -0.172.

What about the “growth inhibition by drug alone” value (100 nM, time (day): 6) of the same compound?
The value was -0.216.
